# Assay results reported in ChEMBL document CHEMBL3988442, “University of Dundee, Small-Polar-MMV Screening Library” (2021).
# For some assays here: Results with a measured potency or affinity are listed apart.
# How the values were obtained:
# Set-up in all cases: scale not given: direction of the effect not stated beside the values
# [1] = target: Protein translocase subunit SecA (Escherichia coli (strain K12)) (UniProt P10408); test: Assay to Identify E. coli SecA ATPase Inhibitors; assay type: functional; conditions: 30 µM
# Sequence of Protein translocase subunit SecA (Escherichia coli (strain K12)) (P10408 whole entry): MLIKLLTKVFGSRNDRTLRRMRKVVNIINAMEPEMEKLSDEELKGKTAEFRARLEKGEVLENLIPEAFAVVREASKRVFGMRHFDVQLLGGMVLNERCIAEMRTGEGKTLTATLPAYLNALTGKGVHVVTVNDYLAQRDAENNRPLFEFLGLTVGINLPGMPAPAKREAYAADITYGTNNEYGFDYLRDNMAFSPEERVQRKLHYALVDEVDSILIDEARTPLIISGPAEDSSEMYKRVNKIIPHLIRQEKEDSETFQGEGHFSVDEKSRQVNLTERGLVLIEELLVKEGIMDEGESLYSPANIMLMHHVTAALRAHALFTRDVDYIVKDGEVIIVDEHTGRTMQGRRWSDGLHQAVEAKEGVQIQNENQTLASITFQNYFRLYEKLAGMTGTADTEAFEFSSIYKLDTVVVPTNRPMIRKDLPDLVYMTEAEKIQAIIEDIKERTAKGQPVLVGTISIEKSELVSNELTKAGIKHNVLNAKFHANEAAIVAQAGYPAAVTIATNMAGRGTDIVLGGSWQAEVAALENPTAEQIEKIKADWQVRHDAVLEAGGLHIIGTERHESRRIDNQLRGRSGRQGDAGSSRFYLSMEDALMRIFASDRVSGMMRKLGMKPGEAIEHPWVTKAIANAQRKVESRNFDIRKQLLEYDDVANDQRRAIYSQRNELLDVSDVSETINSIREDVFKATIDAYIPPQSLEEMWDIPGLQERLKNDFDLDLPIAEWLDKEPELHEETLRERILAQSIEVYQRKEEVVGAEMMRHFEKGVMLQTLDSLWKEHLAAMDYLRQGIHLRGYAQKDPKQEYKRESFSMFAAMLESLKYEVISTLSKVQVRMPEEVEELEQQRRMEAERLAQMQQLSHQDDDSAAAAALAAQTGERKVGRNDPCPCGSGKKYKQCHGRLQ
# [2] = target: T1, Ubiquitin-activating enzyme e1, putative (Leishmania donovani (strain BPK282A1)) (UniProt E9BSI1); test: Leishmania donovani Ubiquitin Activating Enzyme (LdE1); assay type: functional; conditions: 30 µM
# T1 sequence (whole entry): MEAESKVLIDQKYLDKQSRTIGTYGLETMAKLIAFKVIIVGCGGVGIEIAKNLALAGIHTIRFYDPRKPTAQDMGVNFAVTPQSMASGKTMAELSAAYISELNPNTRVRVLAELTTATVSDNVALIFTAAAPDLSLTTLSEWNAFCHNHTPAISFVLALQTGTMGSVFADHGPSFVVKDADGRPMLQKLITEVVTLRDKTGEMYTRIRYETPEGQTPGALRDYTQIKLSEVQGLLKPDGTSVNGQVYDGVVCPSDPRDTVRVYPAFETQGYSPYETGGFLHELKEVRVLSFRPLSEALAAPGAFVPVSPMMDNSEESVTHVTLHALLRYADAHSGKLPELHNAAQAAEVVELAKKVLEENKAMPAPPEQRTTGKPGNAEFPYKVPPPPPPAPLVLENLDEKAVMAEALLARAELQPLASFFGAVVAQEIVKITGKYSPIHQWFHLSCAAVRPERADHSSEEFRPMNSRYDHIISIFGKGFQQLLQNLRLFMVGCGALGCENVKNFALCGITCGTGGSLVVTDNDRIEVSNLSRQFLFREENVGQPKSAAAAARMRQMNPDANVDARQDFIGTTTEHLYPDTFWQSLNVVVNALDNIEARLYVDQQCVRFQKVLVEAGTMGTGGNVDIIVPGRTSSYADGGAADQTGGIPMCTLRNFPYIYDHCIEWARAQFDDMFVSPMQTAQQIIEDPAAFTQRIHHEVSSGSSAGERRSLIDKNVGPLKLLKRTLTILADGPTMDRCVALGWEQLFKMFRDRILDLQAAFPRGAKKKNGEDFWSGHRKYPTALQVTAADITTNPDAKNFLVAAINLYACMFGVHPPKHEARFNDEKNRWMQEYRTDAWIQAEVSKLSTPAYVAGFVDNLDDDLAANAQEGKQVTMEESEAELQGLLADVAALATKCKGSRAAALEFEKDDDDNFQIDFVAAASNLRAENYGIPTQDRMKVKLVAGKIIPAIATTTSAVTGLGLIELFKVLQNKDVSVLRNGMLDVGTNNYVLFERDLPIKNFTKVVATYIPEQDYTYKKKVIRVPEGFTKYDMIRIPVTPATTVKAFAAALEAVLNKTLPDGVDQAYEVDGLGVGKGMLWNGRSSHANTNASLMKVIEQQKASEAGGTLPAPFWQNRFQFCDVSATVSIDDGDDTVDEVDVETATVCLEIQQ
# [3] = target: Sialic acid-binding Ig-like lectin 9 (Homo sapiens) (UniProt Q9Y336); test: Hs-Siglec9 ALPHAscreen SOP 20170721; conditions: 10 µM
# Sequence of Sialic acid-binding Ig-like lectin 9 (Homo sapiens) (Q9Y336 whole entry): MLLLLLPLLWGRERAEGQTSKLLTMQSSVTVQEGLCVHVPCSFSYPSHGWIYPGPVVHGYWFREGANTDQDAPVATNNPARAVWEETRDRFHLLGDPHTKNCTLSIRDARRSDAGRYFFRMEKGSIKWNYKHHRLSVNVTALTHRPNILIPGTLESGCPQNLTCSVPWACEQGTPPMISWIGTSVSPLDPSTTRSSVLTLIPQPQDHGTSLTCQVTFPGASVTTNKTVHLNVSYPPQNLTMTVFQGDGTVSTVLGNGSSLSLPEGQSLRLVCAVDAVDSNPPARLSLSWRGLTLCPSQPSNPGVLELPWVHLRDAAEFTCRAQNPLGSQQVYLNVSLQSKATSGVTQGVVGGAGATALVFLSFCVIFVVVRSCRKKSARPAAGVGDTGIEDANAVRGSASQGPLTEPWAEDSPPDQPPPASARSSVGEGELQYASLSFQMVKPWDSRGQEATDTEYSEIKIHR
# [4] = tested on: Trypanosoma cruzi; test: Trypanosoma cruzi phosphomannomutase and mannose-1-phosphate guanylyltransferase assay; assay type: functional; conditions: 10 µM
# [5] = target: T2, Arginase-2, mitochondrial (Homo sapiens) (UniProt P78540); test: in vitro enzyme assay to detect the production of urea directly proportional to the activity of Arginase II; assay type: functional; conditions: 33.3 µM; note: in the data most compounds retested in dose-response had high values
# T2 sequence (whole entry): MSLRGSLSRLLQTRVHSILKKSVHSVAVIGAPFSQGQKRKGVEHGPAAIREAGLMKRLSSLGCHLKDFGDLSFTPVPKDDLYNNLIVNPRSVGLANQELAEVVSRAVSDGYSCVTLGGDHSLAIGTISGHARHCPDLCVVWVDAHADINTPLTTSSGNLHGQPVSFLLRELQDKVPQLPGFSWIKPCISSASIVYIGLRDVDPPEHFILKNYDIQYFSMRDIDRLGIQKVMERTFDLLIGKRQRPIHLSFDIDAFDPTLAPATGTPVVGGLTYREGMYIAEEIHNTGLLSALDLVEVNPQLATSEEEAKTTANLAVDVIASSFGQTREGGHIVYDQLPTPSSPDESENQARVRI
# [6] = target: T3, Proteasome subunit beta (Trypanosoma cruzi) (UniProt O96673); test: Trypanosoma cruzi proteasome chymotrypsin-like activity (TcProtChymo) assay.; note: in the data most compounds retested in dose-response had high values; assay type: functional; conditions: 9.37 µM
# T3 sequence (whole entry): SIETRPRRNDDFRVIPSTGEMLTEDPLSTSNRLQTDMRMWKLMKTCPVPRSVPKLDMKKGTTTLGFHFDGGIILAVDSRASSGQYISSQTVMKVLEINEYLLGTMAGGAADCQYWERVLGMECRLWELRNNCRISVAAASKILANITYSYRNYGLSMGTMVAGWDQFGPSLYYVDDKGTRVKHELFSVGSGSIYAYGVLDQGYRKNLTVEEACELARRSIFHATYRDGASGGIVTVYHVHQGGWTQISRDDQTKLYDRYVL
# [7] = species on record: Homo sapiens; test: To identify inhibition of the IFN signalling (Jak-Stat) pathway via expression of an eGFP reporter gene under the control of an IFN-stimulated response element (ISRE) containing MxA promoter.; assay type: functional; conditions: 30 µM
# [8] = target: T4, Tyrosyl-tRNA synthetase, putative (Trypanosoma cruzi (strain CL Brener)) (UniProt Q4DSP6); test: Trypanosoma cruzi tyrosyl tRNA synthetase (TcYRS) _High Tyrosine SOP; assay type: functional; conditions: 30 µM; note: in the data most compounds retested in dose-response had high values
# T4 sequence (whole entry): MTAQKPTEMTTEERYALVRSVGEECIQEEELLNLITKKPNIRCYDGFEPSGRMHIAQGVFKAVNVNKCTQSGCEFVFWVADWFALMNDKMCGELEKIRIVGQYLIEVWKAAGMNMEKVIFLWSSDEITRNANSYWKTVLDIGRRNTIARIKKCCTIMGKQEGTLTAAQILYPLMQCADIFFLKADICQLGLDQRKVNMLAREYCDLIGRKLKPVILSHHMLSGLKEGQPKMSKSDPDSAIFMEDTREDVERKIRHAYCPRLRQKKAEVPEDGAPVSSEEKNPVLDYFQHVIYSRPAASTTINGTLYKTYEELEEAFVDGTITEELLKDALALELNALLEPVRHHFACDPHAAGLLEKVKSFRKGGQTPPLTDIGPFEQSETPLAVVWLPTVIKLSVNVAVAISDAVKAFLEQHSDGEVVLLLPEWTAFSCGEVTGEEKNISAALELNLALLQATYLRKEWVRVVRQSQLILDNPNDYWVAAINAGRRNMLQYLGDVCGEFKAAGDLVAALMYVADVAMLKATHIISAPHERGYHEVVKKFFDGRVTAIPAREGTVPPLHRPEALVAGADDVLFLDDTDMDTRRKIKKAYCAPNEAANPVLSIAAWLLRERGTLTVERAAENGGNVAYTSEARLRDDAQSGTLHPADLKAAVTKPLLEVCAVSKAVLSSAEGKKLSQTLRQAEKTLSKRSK
# [9] = target: T4, Tyrosyl-tRNA synthetase, putative (Trypanosoma cruzi (strain CL Brener)); test: Trypanosoma cruzi tyrosyl tRNA synthetase (TcYRS) SOP; assay type: functional; conditions: 30 µM
# [10] = target: Chromo domain-containing protein 1 (Saccharomyces cerevisiae (strain ATCC 204508 / S288c) (Baker's yeast)) (UniProt P32657); test: ScCHD-1 Enzyme Inhibition Assay; assay type: functional; conditions: 30 µM; note: in the data most compounds retested in dose-response had high values
# Sequence of Chromo domain-containing protein 1 (Saccharomyces cerevisiae (strain ATCC 204508 / S288c) (Baker's yeast)) (P32657 whole entry, the tested form may be a part): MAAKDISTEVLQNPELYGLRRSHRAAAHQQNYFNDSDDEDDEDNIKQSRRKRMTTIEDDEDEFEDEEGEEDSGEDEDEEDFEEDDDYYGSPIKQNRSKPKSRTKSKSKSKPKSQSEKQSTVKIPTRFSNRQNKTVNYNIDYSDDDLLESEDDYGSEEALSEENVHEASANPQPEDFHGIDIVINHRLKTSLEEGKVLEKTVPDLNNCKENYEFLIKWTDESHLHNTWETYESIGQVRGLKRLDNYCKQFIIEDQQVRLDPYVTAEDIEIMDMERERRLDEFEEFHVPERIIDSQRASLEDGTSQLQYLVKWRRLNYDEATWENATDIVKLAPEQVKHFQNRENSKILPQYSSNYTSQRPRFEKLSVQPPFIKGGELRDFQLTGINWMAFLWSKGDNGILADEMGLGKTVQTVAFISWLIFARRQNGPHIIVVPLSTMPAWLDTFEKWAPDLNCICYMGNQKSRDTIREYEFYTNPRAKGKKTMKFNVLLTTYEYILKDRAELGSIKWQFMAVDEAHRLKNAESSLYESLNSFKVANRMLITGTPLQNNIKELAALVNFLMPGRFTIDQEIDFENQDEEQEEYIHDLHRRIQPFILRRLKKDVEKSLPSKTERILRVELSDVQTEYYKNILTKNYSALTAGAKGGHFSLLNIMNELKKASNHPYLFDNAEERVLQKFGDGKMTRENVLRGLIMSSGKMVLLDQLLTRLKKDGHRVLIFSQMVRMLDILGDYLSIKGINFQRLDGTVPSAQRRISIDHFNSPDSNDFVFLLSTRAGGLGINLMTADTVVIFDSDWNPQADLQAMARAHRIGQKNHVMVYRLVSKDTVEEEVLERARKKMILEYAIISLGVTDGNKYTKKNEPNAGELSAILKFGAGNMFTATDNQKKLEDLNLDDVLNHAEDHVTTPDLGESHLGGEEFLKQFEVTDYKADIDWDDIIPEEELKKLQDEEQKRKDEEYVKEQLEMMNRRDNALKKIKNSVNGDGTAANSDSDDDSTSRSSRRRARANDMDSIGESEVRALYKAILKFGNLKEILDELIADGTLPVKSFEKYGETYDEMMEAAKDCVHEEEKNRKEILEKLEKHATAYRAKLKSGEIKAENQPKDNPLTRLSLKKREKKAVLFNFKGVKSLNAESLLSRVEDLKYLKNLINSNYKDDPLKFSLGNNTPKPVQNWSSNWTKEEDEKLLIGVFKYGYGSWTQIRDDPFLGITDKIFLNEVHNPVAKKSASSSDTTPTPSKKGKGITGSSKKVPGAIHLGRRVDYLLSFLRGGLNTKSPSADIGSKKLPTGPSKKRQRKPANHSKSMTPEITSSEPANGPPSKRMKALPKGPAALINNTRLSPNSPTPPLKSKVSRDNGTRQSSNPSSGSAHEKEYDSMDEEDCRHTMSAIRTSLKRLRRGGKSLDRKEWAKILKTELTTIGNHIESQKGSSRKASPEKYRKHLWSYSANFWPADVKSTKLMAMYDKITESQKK
SMILES,Percent Effect [1],Percent Effect [2],Percent Effect [3],Percent Effect [4],Percent Effect [5],Percent Effect [6],Percent Effect [7],Percent Effect [8],Percent Effect [9],Percent Effect [10]
Cc1noc(C)c1CN(C)CCC(=O)N1CCc2sccc2C1,-4.9%,0%,7.48%,-1%,0.444%,8.74%,17.8%,4.74%,5.13%,-7.86%
CC(NC(=O)N1CCN(c2ccc(Cl)cc2)CC1)C(=O)N1CCSCC1 (stereo not given),-6.05%,8.11%,0.915%,-2.04%,0.35%,17.8%,13.2%,5.85%,12.2%,-1.19%
CC(=O)c1sc(Nc2ccc(Cl)cn2)nc1C,-2.68%,24.7%,1.41%,1.13%,0.913%,12.6%,24.7%,2.9%,-37.5%,-10.7%
CC(C)CN1CCC2(CCN(C(=O)c3ccc(F)cc3)CC2)C1=O,-1.91%,19.5%,0.691%,1.5%,0%,6.27%,-20.9%,11.6%,22.5%,-8.66%
CS(=O)(=O)NCC1CCCN(C(=O)c2ccc(Cl)o2)C1 (stereo not given),1.32%,7.79%,-4.36%,-0.746%,7.58%,14.6%,-11.3%,4.9%,18.8%,-10%
CCCN(C(=O)COC)c1nc2c(s1)CCc1c-2cnn1C,6.68%,52%,21%,-3.16%,23.9%,2.79%,17.9%,-13.8%,-15%,-18.2%
COc1ccccc1CC(=O)N1CC[C@@]2(CCCO2)[C@@H](OC)C1,-3.82%,4%,-4.43%,-3.35%,-9.29%,6.4%,14.4%,-1.06%,5%,-24.2%
Cc1noc(C2CCN(C(=O)CCNc3ncccn3)CC2)n1,-0.897%,12.8%,-14%,5.92%,0%,9.98%,14.8%,6.22%,22.9%,-4.88%
CC(C)c1ncncc1C(=O)NCCN1CCCS1(=O)=O,-3.82%,5.13%,-1.57%,7.98%,3.69%,3.5%,1.77%,1.44%,10.8%,1.18%
O=C(CCC1CCN(Cc2ncc[nH]2)CC1)Nc1ccccc1Cl,-2.38%,-5.41%,-2.45%,-0.291%,-2.45%,8.56%,0.831%,-0.532%,0%,4.74%
Cc1ccc(S(=O)(=O)N2CCOc3ccccc32)cc1C(N)=O,-0.964%,10.3%,-14.2%,-4.79%,-2.87%,10.5%,34.9%,0.478%,8.43%,17.3%
c1ccc(OCc2ccncc2)c(CNC2CCc3ncnn3C2)c1 (stereo not given),1.01%,17.9%,-16.6%,-0.845%,10.7%,11.5%,20%,7.18%,18.1%,-0.669%
c1cnn(CC2CCCN2Cc2nc(-c3ccoc3)no2)c1 (stereo not given),-4.7%,5.33%,2.88%,3.41%,-4.88%,10.3%,-9.56%,4.74%,7.69%,-12.5%
Fc1ccc(CN2CCCC2c2cncc(-n3ccnc3)n2)cc1 (stereo not given),-2.01%,9.33%,-0.339%,-0.986%,0.885%,-1.97%,3.29%,4.23%,12.5%,-24.9%
